# High-throughput results as filed in PubChem BioAssay.
# Only some compounds are listed: those with a hit (about 8.8% of all), similar ones and a draw of the others.
# HPGD inh = qHTS Assay for Inhibitors of HPGD (15-Hydroxyprostaglandin Dehydrogenase); 15-hydroxyprostaglandin dehydrogenase [NAD(+)] (Homo sapiens), P15428; purified HPGD, NADH fluorescence kinetic, PGE2 substrate; Potency, µM, for inactives: top-dose activity change, negative = inhibition, hits mostly inhibitors; 150,000 compounds, 4.3% hits; active = well fitted inhibition curve with a large enough effect, not every such curve was filed as active; inconclusive = small, poorly fitted or top-dose-only effect, or another doubt; inactive = no such curve, though single readings can be large or run the other way; note: % is set by controls: 0 for no effect and ±100 for the full control effect
# Target sequence (P15428 whole entry, looked up): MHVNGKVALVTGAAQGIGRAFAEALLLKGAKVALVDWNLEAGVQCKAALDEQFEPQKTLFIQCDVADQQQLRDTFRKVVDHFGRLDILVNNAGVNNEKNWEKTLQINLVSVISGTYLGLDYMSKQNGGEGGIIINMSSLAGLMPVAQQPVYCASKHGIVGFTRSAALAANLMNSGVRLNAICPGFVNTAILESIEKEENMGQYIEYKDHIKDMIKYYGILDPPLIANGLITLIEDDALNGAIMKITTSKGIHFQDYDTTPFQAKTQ
#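 20 nM HPGD preincubated 15 min at room temperature with compound in 50 mM Tris-HCl pH 8, 0.01% Tween 20. Started with 1 mM NAD+ and 30 uM prostaglandin E2; NADH fluorescence (360/450 nm) read 5 times over 30-s intervals, last minus first.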
# ALDH1A1 inh = qHTS Assay for Inhibitors of Aldehyde Dehydrogenase 1 (ALDH1A1) | Aldehyde dehydrogenase 1A1 (Homo sapiens), P00352 | Purified ALDH1A1, NADH fluorescence, propionaldehyde substrate | Potency, µM (highest dose often 75.3 µM), for the others: at the top dose activity, negative = inhibition, hits mostly inhibitors | 220,000 compounds, 7.3% hits | AID 1030, 2008; active = well fitted inhibition curve with a large enough effect, not every such curve was filed as active; inconclusive = small, poorly fitted or top-dose-only effect, or another doubt; inactive = no such curve, though single readings can be large or run the other way;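 note: plate controls were no enzyme wells and a reference inhibitor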
# Target sequence (P00352 whole entry, looked up): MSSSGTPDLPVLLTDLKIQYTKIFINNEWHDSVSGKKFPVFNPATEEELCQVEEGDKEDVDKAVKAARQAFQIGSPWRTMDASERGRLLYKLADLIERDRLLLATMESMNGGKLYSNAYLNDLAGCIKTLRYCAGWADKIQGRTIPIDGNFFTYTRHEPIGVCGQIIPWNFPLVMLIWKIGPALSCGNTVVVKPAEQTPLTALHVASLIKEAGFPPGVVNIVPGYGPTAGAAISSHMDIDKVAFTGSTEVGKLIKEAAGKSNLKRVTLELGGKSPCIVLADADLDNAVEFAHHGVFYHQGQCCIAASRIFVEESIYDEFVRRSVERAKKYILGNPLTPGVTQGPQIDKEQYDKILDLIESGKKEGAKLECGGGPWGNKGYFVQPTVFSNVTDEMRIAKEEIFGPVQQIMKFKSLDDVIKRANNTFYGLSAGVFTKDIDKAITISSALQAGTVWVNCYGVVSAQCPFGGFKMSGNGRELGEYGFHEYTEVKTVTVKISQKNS
# LMNA splice mod = qHTS Assay for Modulators of Lamin A Splicing; HeLa LMNA splicing GFP/RFP minigene ratio, 48 h; Potency, µM (top dose mostly 46.1 µM), without a hit: at the top dose ratio change, negative = inhibition, hits mostly inhibitors; 200,000 compounds, 0.01% hits; active = well fitted inhibition curve with a large enough effect in the signal ratio, with a control signal flat, not every such curve was filed as active; inconclusive = small, poorly fitted or top-dose-only effect, or effect the other way, or a change in a side signal; the % refers to the signal ratio; note: % is set by controls: 0 for no effect and ±100 for the full control effect
#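 Read-out is the ratio of GFP to DsRed2 object intensity, acquired by 488 nm laser-scanning cytometry on HeLa lamin A-EGFP minigene reporter cells. Compound incubation 48 hrs at 37 °C in Opti-MEM with 2% FBS; DMSO 0.5% final.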
# HTT cytoprotect = qHTS Multiplex Assay to Identify Dual Action Probes in a Cell Model of Huntington: Cytoprotection (ATP); PC12 HTT-Q103 induced, cytoprotection, ATP luminescence, 40 h; Potency, µM (highest dose often 56.4 µM), for the others: cytoprotection (ATP increase), usual class: activators; 230,000 compounds, 0.14% hits; AID 1471, 2008; note: % of control where 0% means no effect; nearly all actives have a fitted effect of over 45% in size
#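 ATP quantification (ATPlite) reports survival of PC12 cells in which tebufenozide, 100 nM final, switches on Htt exon 1 with 103 glutamines linked to GFP; compounds are titrated.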
# HttQ103 aggreg = qHTS Multiplex Assay to Identify Dual Action Probes in a Cell Model of Huntington: Aggregate Formation (GFP); PC12 HttQ103-GFP aggregates, Acumen cytometry, 40 h; Potency, µM (top dose mostly 46.1 µM), for the others: top-dose activity change, negative = inhibition, hits mostly inhibitors; 220,000 compounds, 1.1% hits; AID 1688, 2009; note: % is set by controls: 0 for no effect and ±100 for the full control effect; nearly all actives have a fitted effect of over 60% in size
#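 Compounds (qHTS titration) were added to PC12 cells expressing an ecdysone-driven HTT exon 1 Q103–GFP fusion after induction with 100 nM tebufenozide. Aggregate formation was measured as GFP objects in cell lysates.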
# * = called active by the depositor; ? = inconclusive; . = not tested or not shown; [ ] = remark or other dose. Unless noted, calls come from the whole dose curve; as a rule, active = well fitted curve in the direction sought with a large enough effect; inconclusive = small, poorly fitted or top-dose-only effect, or another doubt; inactive = no such curve, though single readings can be large; an effect the other way counts as inactive or inconclusive. Potency is the fitted concentration of half-maximal effect.
SMILES,HPGD inh,ALDH1A1 inh,LMNA splice mod,HTT cytoprotect,HttQ103 aggreg
Cc1cc(=O)[nH]c(N=N/C(=N/Nc2ccc(O)cc2)c2ccccc2)n1,32µM*,14µM*,-6%,-90%[10 µM],1.6µM*
CN(CC(=O)NC1CCCCCCC1)S(=O)(=O)c1cccc2cccnc12,1%,-14%,0%,6%,-8%
Cc1ccc(C(C(=O)NC2CCCCC2)N(Cc2cccnc2)C(=O)C2COc3ccccc3O2)o1 (configuration not stated),-8%,13µM*,-1%,-24%[10 µM],24%
Cc1c(C(=O)Nc2cccc(-c3nc4ccccc4s3)c2)oc2ccccc12,.,.,8%[46 µM],.,.
Cn1c(SCc2cccc(C(F)(F)F)c2)nnc1-c1ccco1,-12%,12%,?,-6%,-11%
C/C(=N\NC(N)=O)C1(C)CCCCC1,-10%,25µM*,14%,10%,-14%[9.22 µM]
CCOc1cccc(CNc2ccc(O)cc2)c1OCc1ccccc1Cl,-24%,?,-7%,13%[10 µM],-2%
CCCCOC(=O)c1ccc(NC(=O)C2(c3cccs3)CCOCC2)cc1,.,.,32%[46 µM],.,.
Cc1snc(SCC(=O)c2ccc([N+](=O)[O-])cc2)c1C#N,.,2.8µM*,.,?,-6%
CCc1ccccc1NC(=O)NCc1ccc2c(c1)CCN2C(=O)c1ccccc1,.,.,-11%[46 µM],.,.
O=C(NNS(=O)(=O)c1ccccc1)c1cnn(-c2ccccc2)c1-n1cccc1,2%,-12%,13%,-4%,4%
CCCc1nc2c(=O)n(C)c(=O)nc-2n(C)n1,.,3%,.,-172%,6.3µM*
CCN1CCCc2cc(CN(CCN3CCOCC3)C(=O)Nc3ccc(C)c(C)c3)ccc21,-8%,28µM*,0%,-20%,-4%[9.22 µM]
CC(=O)Nc1ccc2c(c1)CCCN2C(=O)c1ccccc1,0%,14µM*,5%,13%,1%
CSc1ccc(S(=O)(=O)Nc2ccc(OCC(=O)N3CCOCC3)cc2)cc1,.,13µM*,16%[46 µM],-56%,?
Cc1sc(NC(=O)CSc2nc(N)cc(N)n2)c(C#N)c1C,.,.,.,-20%[10 µM],-15%[9.22 µM]
CC[C@H](C)[C@@H](NC(=O)O[C@@H]1C(=O)c2ccc(OC)cc2O[C@H]1c1cccc(C(F)(F)F)c1)C(=O)OC,-2%,-3%,.,12%,.
O=C1N=C(N2CCC(Cc3ccccc3)CC2)S/C1=C/c1cn[nH]c1-c1ccccc1,25µM*,-8%,7%,-18%,-5%
Cc1cc(C)nc(-n2nc(C)cc2NC(=O)CNCc2ccccc2)n1,-11%,8.9µM*,-1%,-6%,14%
COc1cccc(N2C(=O)c3ccncc3C2=O)c1,-14%,-4%,6%,-9%,10%
O=C(O)CN1C(=O)/C(=C/C=C/c2ccccc2)SC1=S,.,?,?,-134%,22%
CCOC(=O)CNC1CC(=O)N(c2cccc(Cl)c2)C1=O (configuration not stated),0%,18µM*,6%,-2%[10 µM],-4%
Cc1nn(-c2ccccc2)c(Cl)c1/C=N/NC(=O)CNc1n[nH]c(=O)[nH]c1=O,.,1%,.,-23%,-6%
COc1cc(N(C)C)c([N+](=O)[O-])cc1C(=O)N1CCN(Cc2ccccc2)CC1,.,10µM*,-3%[9.22 µM],-30%,?
O=C(Cc1ccccc1)NNC(=S)Nc1ccccc1,.,4%,19%[46 µM],.,.
SMILES,HPGD inh,ALDH1A1 inh,LMNA splice mod,HTT cytoprotect,HttQ103 aggreg
Cn1c(=O)[nH]c(=O)c2c1nc(Br)n2CCC(=O)c1ccccc1,-9%,3.5µM*,3%,9%[10 µM],-5%
COc1cc2c(cc1OC)C(c1ccc(-c3cc(Cl)ccc3Cl)o1)=NCC2,16µM*,?,?,-52%[10 µM],5%
O=C(NCC(c1cccnc1)N1CCc2ccccc2C1)c1ccc(F)c(F)c1 (configuration not stated),.,.,-3%[46 µM],.,.
Cc1cc(C)n(C(C)CC(=O)Nc2cccc(C#N)c2)n1 (configuration not stated),.,.,10%[46 µM],.,.
CSc1ccccc1NC(=O)CN(C)CC(=O)Nc1ccccc1C(F)(F)F,.,1%,.,-74%,-8%
CCCCCCCCCCCCC/C=C/[C@@H](O)C(CO)NC(C)=O (some centres not stated),-6%,-1%,.,-29%,.
O=C(CSc1nc(-c2ccco2)cc(C(F)(F)F)n1)Nc1ccc(C(=O)N2CCOCC2)cc1,22µM*,-4%,7%,12%[10 µM],1%
O=C(O)C[C@@H]1CCCc2ccccc2[C@H]1O,.,.,.,9%[1.9 µM],.
COc1cc(C)c(C(C)C)cc1S(=O)(=O)N1CCOCC1,-4%,3.2µM*,9%,-5%,3%
O=C(c1ccc(Cl)cc1)c1c[nH]c(C(=O)C(Cl)(Cl)Cl)c1,?,8.9µM*,-11%,-21%,0%
Cn1c(=O)c2nc(SCC(=O)Nc3cc(Cl)cc(Cl)c3)n(C)c2n(C)c1=O,.,.,17%[46 µM],.,.
CC(C)CC1NC(=O)N(Cc2cc(=O)n3ccsc3n2)C1=O (configuration not stated),.,4%,2%[46 µM],?,?
CN1CCN(c2nc3c(c(=O)n(C)c(=O)n3C)n2CCSc2nnnn2-c2ccccc2)CC1,.,.,.,-1%[10 µM],-21%[9.22 µM]
COc1ccc(Nc2nnc(SCC3CCCCO3)s2)cc1 (configuration not stated),.,-17%,.,-17%,-4%
CC(C)(CNc1ccc([N+](=O)[O-])cc1C#N)N1CCOCC1,.,2.2µM*,?,-9%[10 µM],13%
CC(C)(C)CC(C)(C)c1cc(Cc2cc(C(C)(C)CC(C)(C)C)cc(-n3nc4ccccc4n3)c2O)c(O)c(-n2nc3ccccc3n2)c1,.,.,.,0%,-7%
COc1ccccc1CNC(=O)N/C=C/c1ccc(Cl)cc1,.,25µM*,2%[9.22 µM],-14%,-15%
CC1CCCN(S(=O)(=O)c2ccc(N3CCCCS3(=O)=O)cc2)C1 (configuration not stated),.,.,3%[46 µM],.,.
CCc1ccc(N2C(=O)N(CC(=O)C(C)(C)C)c3ccccc3S2(=O)=O)cc1,.,.,-8%[46 µM],.,.
O=C(C(Cl)Cl)N1c2ccccc2OCC1c1ccccc1 (configuration not stated),-12%,1.3µM*,-7%,-71%[10 µM],?
C=C1C(=O)OC2C[C@@]3(C)CCCC(C)C3=CC12 (some centres not stated),-9%,-11%,?,.,.
CCOc1ccc(Nc2ncnc3ccc([N+](=O)[O-])cc23)cc1,.,?,12%[46 µM],9%[10 µM],7.9µM*
COc1ccc(Oc2ncc3nc(C)c(=O)n(Cc4ccc(F)cc4)c3n2)cc1,-19%,25µM*,.,16%,.
CCOC(=O)c1cc(C(=O)c2ccccc2O)cn2c(=O)c3c(C)c(C)sc3nc12,.,14µM*,-2%[46 µM],-1%[10 µM],-15%
CC1CCCN(C(=O)c2ccc3c(=O)n(Cc4ccc5c(c4)OCO5)c(=S)[nH]c3c2)C1 (configuration not stated),5µM*,10µM*,?,-28%,-19%
SMILES,HPGD inh,ALDH1A1 inh,LMNA splice mod,HTT cytoprotect,HttQ103 aggreg
O=c1cc(-c2ccccc2)n(S(=O)(=O)c2ccccc2)o1,-18%,25µM*,17%,-18%,-14%
CC(C)CCNC(=O)CN1C(=O)c2cccnc2Sc2ccccc21,.,.,-4%[46 µM],.,.
CC1CC(CN)CC(CO)C1 (configuration not stated),.,-4%,14%[46 µM],15%[10 µM],16%[9.22 µM]
COc1ccccc1CN1CC2(CCN(C(=O)c3cccc(F)c3)CC2)C1,-13%,?,.,4%,.
CCN(CC)CCCOC(=O)C1(c2ccccc2)CCCC1,0%,19%,-3%,6%,21%
CCOC(=O)c1c(C)[nH]c(C)c1C(=O)CSc1nc2ccccc2c(=O)n1-c1ccc(F)cc1,.,-11%,?,-108%,?
